Screening results (PubChem)
mHTT CaM bind: mutant huntingtin-calmodulin interaction inhibitors – biochemical, AlphaScreen, primary screen | AlphaScreen His-mHTT/GST-CaM binding, luminescence | P42858 | AID 1671202, 2021 | 190,000 tested, 3.6% active | inhibition, % at 15 µM
Pf apPOL inh: Pf-apPOL inhibitors, biochemical, fluorescence; Plasmodium falciparum apicoplast DNA polymerase (apPOL); AID 1794808, 2022; 210,000 tested, 0.25% active; inhibition, % at 10 µM; Recombinant Pf-apPOL, molecular beacon fluorescence, 1.5 h
Numbers stand for hits; . = inactive; / = not tested or not shown; ! = not confirmed by another sample. The full list was thinned out, with hits kept by preference. No stated cut-off is given here; in the data, active means inhibition above about 50%; inactive means the rest.

SMILES | mHTT CaM bind | Pf apPOL inh
Cc1ccnc(NC(c2cccc([N+](=O)[O-])c2)c2ccc3cccnc3c2O)c1 (stereo unspecified) | 100 | .
Cc1cc(NC(=O)Cn2cc3c(n2)CCC(C)C3)ccc1Br (stereo unspecified) | . | .
COCCn1cc2c3c(cccc31)CN(C(=O)COC)CC2 | . | .
Cc1cccc(CNC(=O)c2cncc(-c3ccc(F)cc3)c2)c1 | . | .
O=C(CC(=O)Nc1ccccc1)Nc1ccccc1 | . | .
c1ccc2c3c([nH]c2c1)CCCC3 | . | /
CN(Cc1ccccc1)c1ncnc(N)c1[N+](=O)[O-] | . | 92!
COc1ccc(/C=C2\C=C(c3ccccc3)N(c3ccc(C(=O)O)cc3)C2=O)cc1 | . | .
COc1ccc(/C=C2\CCC(C3CCCC3)C2=O)cc1 (stereo unspecified) | . | .
O=C1C(=CC=Cc2ccccc2)Oc2c1ccc(O)c2CN1CCOCC1 | 62.2 | .
O=C1CC(N2CCN(c3ccccc3O)CC2)C(=O)N1c1cc(Cl)cc(Cl)c1 (stereo unspecified) | . | .
CCOc1cc(/C=C2/SC(=O)NC2=O)cc([N+](=O)[O-])c1O | . | .
C#CCOCC1CCCN(C(=O)C2CC=CCC2)C1 (stereo unspecified) | . | .
O=C1CC(c2cccs2)CC2=C1C(c1ccc(Cl)cc1)Nc1ccccc1N2 (stereo unspecified) | . | .
CCN1c2cc(C)ccc2-n2cccc2C12CCN(C(=O)NCCc1ccccc1)CC2 | 93.8 | .
C#CC(C)(CC)OCC(O)CN1CCCCC1 (stereo unspecified) | . | .
COc1ccc(NC(=O)NC(c2ccccc2)c2ccccc2)cc1OC | 62 | .
Oc1ccc2ccccc2c1CN1CCCCC1 | / | .
COc1cccc(NC(=O)CC2SC(=Nc3ccc(C(=O)O)cc3)NC2=O)c1 (stereo unspecified) | . | .
Cc1ccc(CNC(=O)C2CCCN(c3nnc4cccc(C)n34)C2)o1 (stereo unspecified) | . | .
CCOC(=O)C(C)Oc1ccc2c3c(c(=O)oc2c1)CCC3 (stereo unspecified) | . | .
CC(C)CCn1c(N2CCCC(C(=O)N3CCCC3)C2)nc2ccccc21 (stereo unspecified) | 54.7 | .
CCN(CC)CCNC(=O)CN1C(=O)/C(=C/c2ccc(Cl)cc2)Sc2ccccc21 | 59 | .
COc1ccc(/C=C2\C=C(c3ccccc3)N(c3ccc(NC(C)=O)cc3)C2=O)cc1 | . | .
COc1ccc(-c2csc(/C(C#N)=C/c3ccccc3OC)n2)cc1 | . | .
SMILES | mHTT CaM bind | Pf apPOL inh
COc1cc(OC)c(OC)cc1C=C1Oc2c(ccc(O)c2CN2CCCC(C)C2)C1=O (stereo unspecified) | 51 | .
COc1cc(OC)c2c(-c3ccccc3)cc(=O)oc2c1C(CC(=O)N1CCN(c2ccccc2)CC1)c1ccc(N(C)C)cc1 (stereo unspecified) | 58 | .
Cn1c(C(=O)N2CCN(c3ccc(F)cc3)CC2)cc2c1CCN(Cc1ccccc1)C2 | 84.8 | .
O=C1C2CC=C(Cl)CC2C(=O)N1CNc1ccccc1 (stereo unspecified) | . | .
COc1ccc(CN2CCc3nc(N4CCCC4)ncc3C2)c(OC)c1 | 99 | .
CC(=O)Oc1ccc2c(c1)Oc1cc(OC(C)=O)ccc1C21OC(=O)c2ccccc21 | 87 | .
O=C(CCC1CCCN(C(=O)Nc2ccc(Cl)cc2)C1)NC1CCCCC1 (stereo unspecified) | . | .
CCCCC[C@H](C)N1C[C@H](COCc2ccccc2)Oc2cc(N3CC[C@H](N(C)C)C3)ccc2S1(=O)=O | . | .
COc1ccc(C(Nc2ccccn2)c2ccc3ccc(C)nc3c2O)cc1 (stereo unspecified) | 72 | .
CC(C)c1cccc(N2C=C(C#N)S(=O)(=O)c3ccc(Cl)cc32)c1 | . | .
CC(C)(C)C(O)CCNC(=O)c1cnccn1 (stereo unspecified) | . | .
O=C(NC1CC2CC1CN2C(=O)Nc1ccc(C(F)(F)F)cc1)c1ccccc1 (stereo unspecified) | . | .
CCOC(=O)c1ccc(-n2c(C)ccc2C)cc1 | / | .
Cn1nc(C(=O)NCc2ccc(F)cc2)c2c1CCN(C(=O)CC1CCCC1)C2 | 75.8 | .
CC(C(=O)Nc1cc(Cl)ccc1C#N)n1nc(-c2ccc(F)cc2)ccc1=O (stereo unspecified) | . | .
O=C(c1cccs1)N1CCc2c(c(CO)nn2Cc2ccccc2)C1 | . | .
O=[N+]([O-])c1cc2cccnc2c2ncccc12 | 100 | /
Cc1ccc([C@H]2C[C@H](n3cc(C4CC4)nn3)[C@@H](O)CN2CC2CCCCC2)cc1 | . | .
COc1ccc(C(=O)N2CCC(C(=O)NC3CCCCC3)CC2)cc1 | . | .
